Compound activity: PubChem, National Center for Advancing Translational Sciences (NCATS)
Rows were chosen to be rich in hits. Some 10% of all compounds tested hit in one or more screens of this group.
HPGD inh: qHTS Assay for Inhibitors of HPGD (15-Hydroxyprostaglandin Dehydrogenase). purified HPGD, NADH fluorescence kinetic, PGE2 substrate. Potency, µM, for inactives: at the top dose activity change, negative = inhibition, most hits filed as inhibitors. 150,000 tested, 4.3% active. AID 894, 2007; note: potency is the fitted concentration of half-maximal effect
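20 nM HPGD preincubated 15 min at room temperature with compound in 50 mM Tris-HCl pH 8, 0.01% Tween 20. Started with 1 mM NAD+ and 30 uM prostaglandin E2; NADH fluorescence (360/450 nm) read 5 times over 30-s intervals, last minus first.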
Lamin A splicing: qHTS Assay for Modulators of Lamin A Splicing; Potency, µM (top dose mostly 46.1 µM), for the others: at the top dose ratio change, negative = inhibition, actives largely listed as inhibitors; AID 1487, 2009; HeLa LMNA splicing GFP/RFP minigene ratio, 48 h; 200,000 tested, 0.01% active; active = well fitted inhibition curve with a large enough effect in the signal ratio, with a control signal flat, not every such curve was filed as active; inconclusive = small, poorly fitted or top-dose-only effect, or effect the other way, or a change in a side signal; the % refers to the signal ratio; note: potency is the fitted concentration of half-maximal effect
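Read-out is the ratio of GFP to DsRed2 object intensity, acquired by 488 nm laser-scanning cytometry on HeLa lamin A-EGFP minigene reporter cells. Compound incubation 48 hrs at 37 °C in Opti-MEM with 2% FBS; DMSO 0.5% final.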
ALOX12 inhib: qHTS Assay for Inhibitors of 12-hLO (12-human lipoxygenase); purified 12-hLO, xylenol orange hydroperoxide absorbance; 150,000 tested, 0.12% active; Polyunsaturated fatty acid lipoxygenase ALOX12 (Homo sapiens), P18054; Potency, µM (titrated, usually from 57.1 µM), for inactives: top-dose activity change, negative = inhibition, hits mostly inhibitors; active = well fitted inhibition curve with a large enough effect; inconclusive = small, poorly fitted or top-dose-only effect; note: potency is the fitted concentration of half-maximal effect; nearly all actives have a fitted effect of over 55% in size
Target sequence (P18054 whole entry, looked up): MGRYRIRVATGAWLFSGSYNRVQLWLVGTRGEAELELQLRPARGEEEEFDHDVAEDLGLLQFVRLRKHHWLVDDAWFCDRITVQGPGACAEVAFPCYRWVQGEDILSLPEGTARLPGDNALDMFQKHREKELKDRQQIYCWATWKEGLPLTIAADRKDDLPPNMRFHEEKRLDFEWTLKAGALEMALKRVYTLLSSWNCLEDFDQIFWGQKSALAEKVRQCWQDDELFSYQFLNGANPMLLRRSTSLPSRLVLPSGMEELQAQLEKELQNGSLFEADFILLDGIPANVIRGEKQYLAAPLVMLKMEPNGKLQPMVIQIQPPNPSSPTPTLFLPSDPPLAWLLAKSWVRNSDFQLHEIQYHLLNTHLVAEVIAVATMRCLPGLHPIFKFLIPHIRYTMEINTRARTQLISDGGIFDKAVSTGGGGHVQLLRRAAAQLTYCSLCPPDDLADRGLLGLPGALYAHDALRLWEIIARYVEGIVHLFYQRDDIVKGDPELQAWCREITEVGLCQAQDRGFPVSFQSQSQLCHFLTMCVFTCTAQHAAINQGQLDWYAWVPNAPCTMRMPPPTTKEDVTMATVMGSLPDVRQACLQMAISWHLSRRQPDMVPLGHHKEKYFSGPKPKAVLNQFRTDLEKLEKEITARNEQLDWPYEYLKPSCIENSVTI
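150 nM 12hLO, 25 mM Hepes pH 7.0 + 0.01% Triton X-100; cpd preinc 15 min RT; 40 uM arachidonic acid, 30 min RT; Fe-XO 30 min; A573/A405 ratio as read-out.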
ALDH1A1 inh: qHTS Assay for Inhibitors of Aldehyde Dehydrogenase 1 (ALDH1A1) | Aldehyde dehydrogenase 1A1 (Homo sapiens), P00352 | Purified ALDH1A1, NADH fluorescence, propionaldehyde substrate | Potency, µM (highest dose often 75.3 µM), inactives show at the top dose activity, negative = inhibition, actives largely listed as inhibitors | 220,000 tested, 7.3% active;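 note: potency is the fitted concentration of half-maximal effect; plate controls were no enzyme wells and a reference inhibitor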
PNC inhibitor: High Content Assay for Compounds that inhibit the Assembly of the Perinucleolar Compartment | 140,000 tested, 3.1% active | activity change (PNC), negative = inhibition, % at 10 µM | PC3M PTB-GFP, PNC prevalence imaging, 16 h; stronger effect = lower value;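 active = readout at or below -70, meaning at least 70% loss of cells showing the perinucleolar compartment, a nuclear body marking cancer cells; inconclusive = readout between -30 and a set limit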;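 note: plate controls were DMSO wells for no effect and camptothecin positive control wells for full effect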
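Compounds are pinned in duplicate onto adhered PC3M cells stably expressing GFP-tagged PTB and incubated 16 h at 37 C. Cells are then fixed, nuclei stained with Hoechst, and PNC-positive cells counted.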
The depositor's hits bear a star; ? = inconclusive; nt = no result shown; [ ] = another dose, or the depositor's remark. Unless noted, calls come from the whole dose curve; as a rule, active = well fitted inhibition curve with a large enough effect (not every such curve was filed as active); inconclusive = small, poorly fitted or top-dose-only effect, or another doubt; inactive = no such curve, though single readings can be large or run the other way. Unless noted, % is set by controls: 0 for no effect and ±100 for the full control effect.

SMILES	HPGD inh	Lamin A splicing	ALOX12 inhib	ALDH1A1 inh	PNC inhibitor
CCOC(=O)Cc1csc(NC(=S)NC(=O)c2ccc(C)cc2)n1	nt	7.9%	4.1%	39.8µM*	-3.7
Cc1ccc(C)n1-c1ccc(-c2nnc3n2CCCCC3)s1	3.16µM*	?	-8.7%	?	6.8
CC(=O)NC(=S)Nc1ccc2oc(=O)ccc2c1	nt	nt	nt	8.91µM*	nt
Cc1ccc(C)c(NS(=O)(=O)c2cc(C(=O)Nc3ccccc3-c3ccccc3)ccc2Cl)c1	-27.4%	6.3%	0.8%	?	4.6
O=C1CN(C(=O)Cn2ncc(Cl)c(Cl)c2=O)c2ccccc2N1	nt	?	nt	3.16µM*	nt
Cc1cccc(C)c1-n1c(C)cc(/C=N\Nc2ccc([N+](=O)[O-])cn2)c1C	-19.8%	14.7%	-19.3%	10µM*	3.0
O=C(c1ccc2ccccc2c1)N1CCN(c2ccc([N+](=O)[O-])c(N3CCOCC3)c2)CC1	-16.6%	?	-6.8%	?	?
c1ccc(CSc2nnnn2-c2cccc3ccccc23)nc1	-3.8%	12.7%	-8.7%	20µM*	?
O=C(Nc1ccccc1)[C@@]12C[C@@H]1/C(=N/O)c1ccccc1O2	-22.1%	nt	-3.3%	-3.3%	nt
O=C(NCc1ccc2c(c1)OCO2)c1nn(-c2ccccc2)c(=O)c2ccccc12	-16.4%	-14.9%	-10.0%	5.62µM*	-22.1
CCc1c(C)nc(SCC(=O)Nc2ccc(Br)cc2)[nH]c1=O	14.1µM*	?	-5.1%	3.9%	-3.7
O=C(Cn1ncc2c(=O)oc3ccccc3c21)NCC1CCCO1 (stereo unspecified)	1.9%	-7.0%	5.0%	8.0%	-119.3*
CC(C)(C)c1cc(C(=O)/C=C/c2ccc(C(=O)O)cc2)cc(C(C)(C)C)c1	-18.8%	nt	-3.3%	5.6%	nt
CC(C)NCC[C@@H](O)c1cc2ccccc2o1	-7.0%	nt	3.5%[11.4 µM]	-3.5%[13.5 µM]	nt
CCc1ccc(-n2nc(C)c3c(C(=O)Nc4cc(C)ccc4C)cc(C)nc32)cc1	nt	4.9%[46 µM]	nt	nt	nt
COc1ccc(CCN2C(=O)CN(C3CCC(C)CC3)C(=O)C2c2ccc(OC(C)C)c(OC)c2)cc1OC (stereo unspecified)	nt	-23.0%[46 µM]	nt	nt	nt
O=C1C2C3C=CC([C@@H]2C(=O)N1C1CC1)[C@H]1C(=O)N(C2CC2)C(=O)C31 (stereo partly specified)	-5.6%	2.7%[0.0737 µM]	-0.4%	?	92.4
COc1ccc(NC(=O)c2ccc3c(SCC(=O)O)c4c(nc3c2)CCCC4)c(OC)c1	nt	nt	nt	7.94µM*	nt
Nc1ccc(C(=O)c2cccs2)cc1[N+](=O)[O-]	nt	nt	nt	-7.9%	nt
Cc1cccc(NC(=S)NCCO)c1C	-6.9%	-3.9%	4.9%	7.9%	11.5
COc1ccc(S(=O)(=O)NCCOc2ccccc2)cc1OC	-8.6%	-11.7%	10.2%	-0.3%	-9.3
CN(Cc1cc2ccccc2[nH]c1=O)S(=O)(=O)c1ccccc1	0.7%	-5.5%	-5.4%	?	7.7
CC(=O)/C(=N/Nc1ccccc1C)N1CCOCC1	-27.4%	14.7%	3.5%	17.8µM*	-3.0
COc1cc(/C=c2\sc3nc(=O)c(-c4ccccc4)nn3c2=O)ccc1OCCC(C)C	-9.7%	-15.3%	-4.9%	?	7.2
Cn1c(SCC(=O)N2CCN(c3ccccc3)CC2)nnc1-c1ccco1	2.8%	7.5%	-1.6%	12.6µM*	9.0
COCCn1ccc2c(OCC(=O)Nc3cccc(C(F)(F)F)c3)cccc2c1=O	nt	-13.3%[46 µM]	nt	nt	nt
Cc1cc(C(=O)COC(=O)c2ccc([N+](=O)[O-])o2)c(C)n1CC1CCCO1 (stereo unspecified)	nt	-17.3%[46 µM]	nt	15.8µM*	nt
COC(=O)C1=C(C)N(CCc2ccc(OC)c(OC)c2)C(=O)/C1=C\N(C)C	-7.0%	-3.0%	-7.2%	14.1µM*	6.6
Cc1ccc(C)c(Nc2ncccc2C(=O)NCc2cccs2)c1	25.1µM*	?	0.0%	-9.5%	-18.7
